Reference: PubChem BioAssay (NCI)
About 79,000 compounds went through this panel and 15% of them were active in at least one assay; those are over-represented in the sample as a whole. Cut-off read from the data, not from the text of the source: active = growth inhibition above about 70%; inactive = the rest.

Experiments:
[1] = NCI Yeast Anticancer Drug Screen. Data for the rad50 strain (AID 155);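 note: 0% = growth of vehicle-only cultures of the same strain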; settings: S. cerevisiae rad50 strain growth inhibition; at 50.0 µM; hits give high values
How it was run: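 Compounds were tested on a yeast strain with an engineered DNA damage repair alteration; the reported value is growth inhibition normalised to vehicle treatment.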

[2] = NCI Yeast Anticancer Drug Screen. Data for the mec2-1 strain (AID 157); settings: S. cerevisiae mec2-1 strain, at 50.0 µM, hits give high values
How it was run: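 Readout is yeast growth inhibition, normalised to vehicle-treated controls, in the mec2-1 strain exposed to compound.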

[3] = NCI Yeast Anticancer Drug Screen. Data for the sgs1 mgt1 strain (AID 161);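 note: 0% = growth of cultures given vehicle only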; settings: S. cerevisiae sgs1 mgt1 strain, at 50.0 µM, hits give high values
How it was run: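 Yeast cells carrying a defined DNA-repair defect were exposed to test compounds. Growth inhibition was measured relative to vehicle-treated controls.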

[4] = NCI Yeast Anticancer Drug Screen. Data for the cln2 rad14 strain (AID 165);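 note: 0% = growth equal to vehicle treated cultures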; settings: S. cerevisiae cln2 rad14 strain, at 50.0 µM, hits give high values
How it was run: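 Relative to vehicle controls, growth inhibition of compound-treated cln2 rad14 yeast was recorded.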

[5] = NCI Yeast Anticancer Drug Screen. Data for the bub3 strain (AID 167); settings: S. cerevisiae bub3 mutant strain, at 50.0 µM, hits give high values
How it was run: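 Growth of a checkpoint-deficient yeast mutant is measured after compound exposure. Values represent inhibition relative to vehicle.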

[6] = NCI Yeast Anticancer Drug Screen. Data for the mlh1 rad18 strain (AID 175); settings: S. cerevisiae mlh1 rad18 strain growth inhibition; at 50.0 µM; hits give high values
How it was run: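 Test agents were incubated with a yeast strain of defined genotype (DNA damage repair defect). Inhibition of growth was derived by comparison with vehicle-exposed cultures.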

Measured: growth inhibition

O=C(Nc1c(Cl)cccc1Cl)Nc1c(Cl)cccc1Cl
inactive: [1] -0.95% | [2] -4.85% | [3] 21.1% | [4] 6.7% | [5] 16.8% | [6] 10.9%

COC(=O)/C=C/c1cc(=O)n2c(nc3ccccc32)s1
inactive: [1] -11.1% | [2] -20.1% | [3] -13.2% | [4] -35.2% | [5] -41.5% | [6] -12.2%

Cc1nn2c(C(=O)O)nnc2s1
inactive: [1] -0.3% | [2] 5.25% | [3] 7.7% | [4] -21.8% | [5] -16.6% | [6] -13.8%

CCC(=O)c1ccccc1C#N
inactive: [1] 8.5% | [2] -3.25% | [3] 1.6% | [4] -4.3% | [5] 0.1% | [6] -1.45%

Fc1cccc(C2ON=C(c3ccccc3)N2C23CC4CC(CC(C4)C2)C3)c1 (stereo not drawn)
inactive: [1] 4.9% | [2] -1.85% | [3] 6.1% | [4] 36.8% | [5] -8.35% | [6] 33.9%

Cc1nc(-n2nc(-c3ccccc3)cc2-c2ccccc2)sc1C(/C=C/c1ccc([N+](=O)[O-])cc1)=N/NC(=O)c1ccncc1
inactive: [1] 47.4% | [2] 36.7% | [3] 17.9% | [4] -24.7% | [5] 46.1% | [6] 58.5%

O=C(c1ccccc1)C1CC2C=CC1C2 (stereo not drawn)
inactive: [1] 4.3% | [2] -8.25% | [3] 2.4% | [4] 36.9% | [5] -0.7% | [6] 17.2%

CCOC(=O)C(=O)c1c[nH]c2ccccc12
inactive: [1] -3.35% | [2] 2.45% | [3] -2.5% | [4] -12.1% | [5] 6.4% | [6] 10%

CCOc1cccc(-c2ccccc2)c1
inactive: [1] 18.3% | [2] 17.6% | [3] 16.9% | [4] 9.35% | [5] 1.1% | [6] -0.35%

CCCC(=O)Oc1ccccc1C1CCCCC1
inactive: [1] 15.9% | [2] 23.8% | [3] 12.3% | [4] 21.3% | [5] 7.35% | [6] 3.45%

[Br][Pt+2][Br].[NH-]c1cccc(F)c1.[NH-]c1cccc(F)c1
inactive: [1] 50.9% | [2] 11.4% | [3] 39.4% | [4] 6.4% | [5] 5.65% | [6] 46.3%

CCOC(=O)N1CC2CCc3c(ccc4ccccc34)N2C1=O (stereo not drawn)
inactive: [1] -2.35% | [2] 10.5% | [3] -4.5% | [4] -3.6% | [5] 7.4% | [6] 14.2%

Oc1c(Cl)cc(Cl)cc1C=Nc1ccc2c(ccc3c4ccccc4ccc23)c1
inactive: [1] 7.95% | [2] 2.4% | [3] -2.4% | [4] -41.4% | [5] 6.55% | [6] 15.1%

COCCOC(=O)c1ccccc1O
inactive: [1] 5.45% | [2] 13.8% | [3] 13.8% | [4] 2.95% | [5] -13.2% | [6] -1.25%

CN(C)C1=CC(=O)NC(c2ccccc2)C1 (stereo not drawn)
inactive: [1] -10.6% | [2] -17.4% | [3] -10.6% | [4] -14.2% | [5] -3.45% | [6] -11.6%

CCCCNC(=O)/C=C\C(=O)O
inactive: [1] 5.95% | [2] -10.3% | [3] -1.65% | [4] 2.75% | [5] -8.5% | [6] 1.45%

CSC(C(=O)O)c1cc(-c2c(Cl)cccc2Cl)no1 (stereo not drawn)
inactive: [1] -1.95% | [2] 23.8% | [3] 29% | [4] 8.85% | [5] 24.4% | [6] 22.9%

COC(=O)C1=Cc2cc(OC)c(OC)cc2[C@H](c2ccc(OC)c(OC)c2)C1C(=O)OC (stereo partly drawn)
inactive: [1] -6.8% | [2] -11.7% | [3] -31.4% | [4] 0.95% | [5] 18.2% | [6] 1.45%

O=C(Oc1ccc(OC(=O)c2ccccc2)c(C2CCCCCC2)c1)c1ccccc1
inactive: [1] 32.9% | [2] -1.75% | [3] 25.1% | [4] 14.3% | [5] 7.1% | [6] 9%

CCC(=O)c1c(O)cc(O)cc1O
inactive: [1] -13.8% | [2] -15.6% | [3] 13.7% | [4] -22.6% | [5] 2.5% | [6] -25%

C[N+](C)(C)CCOC(=O)/C=C/c1cnc[nH]1
inactive: [1] 9.7% | [2] 10.9% | [3] 37.7% | [4] 23.6% | [5] 6.4% | [6] 16.1%

N#Cc1cn(Cc2ccccc2)c2ccccc2c1=O
inactive: [1] -0.3% | [2] -3.15% | [3] 3.95% | [4] 47.9% | [5] 7.3% | [6] 1.15%

CCOC(=O)/C(C#N)=N/Nc1ccc(S(=O)(=O)NC(C)=O)cc1
inactive: [1] -16.6% | [2] -10.5% | [3] 5.8% | [4] 11.5% | [5] -2.95% | [6] -4.4%

[N-]=[N+]=Nc1cc(=O)n(-c2ccccc2)c(=O)n1-c1ccccc1
inactive: [1] 9.5% | [2] 8.75% | [3] 13.3% | [4] 21.6% | [5] 10.3% | [6] 32.2%

CCN1C(=O)/C(=C\c2coc3ccccc3c2=O)SC1=S
inactive: [1] -2.6% | [2] -34.7% | [3] 0.2% | [4] 0.5% | [5] -23.7% | [6] -0.2%

Nc1nc2c(C(=O)NCc3cccs3)nnn2c2cccc(Cl)c12
inactive: [1] -6.25% | [2] -1.45% | [3] -5.35% | [4] 4.2% | [5] -20.3% | [6] 7.05%

O=[N+]([O-])c1ccc(S(=O)(=O)N/N=C\c2cc([N+](=O)[O-])ccc2O)cc1
inactive: [1] 11.8% | [2] -1.4% | [3] 11.2% | [4] -35.2% | [5] 1.55% | [6] 26.6%

O=c1[nH]c2cc([N+](=O)[O-])ccc2nc1/C=C(\O)c1cccc([N+](=O)[O-])c1
inactive: [1] 12.3% | [2] -1.35% | [3] 5.25% | [4] -5.15% | [5] -3.1% | [6] 28.6%

O=[N+]([O-])c1cc(C(F)(F)F)ccc1Oc1cccc(C(F)(F)F)c1
inactive: [1] -13.4% | [2] 2% | [3] 5.6% | [4] -64.8% | [5] 42.6% | [6] 16.9%

CN(C)c1ccc(-c2c(C#N)c(N)[nH]c(=S)c2C#N)cc1
inactive: [1] 9.9% | [2] -2.35% | [3] 4.7% | [4] 6.35% | [5] 16.9% | [6] 3.45%

CN(C)C(=O)CCCCC(=O)N(C)C
inactive: [1] 16.5% | [2] -5.2% | [3] 1.45% | [4] -14.7% | [5] 5.65% | [6] -22.2%

O=C1CC(Cc2n[nH]c3c2CCC3)CC(=O)N1
inactive: [1] -8.25% | [2] 2.65% | [3] -10.2% | [4] -16.4% | [5] -10% | [6] -13.2%

COC(=O)/C(=N\N)C(C(=O)C(=O)Nc1cc(Cl)ccc1Cl)c1nc2ccc([N+](=O)[O-])cc2[nH]c1=O (stereo not drawn)
inactive: [1] 13.1% | [2] 6.6% | [3] -6.15% | [4] -20.2% | [5] 25.9% | [6] 12.7%

CN1CCN(CCSC(=O)C(O)(c2ccccc2)C2CCCC2)CC1 (stereo not drawn)
inactive: [1] 17.1% | [2] 16.6% | [3] 7.35% | [4] -17.2% | [5] 4.6% | [6] 24.8%

CC1CCC(C(C)(C)O)CC1O (stereo not drawn)
inactive: [1] -12.9% | [2] 2.05% | [3] 0.9% | [4] -9.05% | [5] -16.8% | [6] -7.55%

O=C1CCCc2c1cc1c3c(cccc23)CC1
inactive: [1] -9.9% | [2] -23.2% | [3] 0.7% | [4] -15.6% | [5] 9.8% | [6] -1.85%

CC1C(c2ccccc2O)c2cc3c(cc2OC1N1CCOCC1)OCO3 (stereo not drawn)
inactive: [1] -24.9% | [2] -13.6% | [3] 7.45% | [4] -5.75% | [5] -18.2% | [6] -29.1%

CCN(CC)S(=O)(=O)c1ccc(N)cc1
inactive: [1] 26.1% | [2] 2.15% | [3] 25.4% | [4] -13.9% | [5] -2.2% | [6] 8.4%
